PubChem BioAssay
Activity calls are given as the source filed them. Unless noted, no rule for the calls is given here.

Key:
[1] = resazurin metabolic signal in HepG2 cells – cell-based, resazurin fluorescence, 24 h, PK04 Diversity Set, profiling panel (AID 1172); settings: HepG2 viability, higher = more signal; also: test concentration not given here
[2] = budding yeast growth changes without added modifier – OD600, strain BY4716, 24 h, basal condition, primary screen (AID 1173); settings: S. cerevisiae BY4716 growth, OD600, 24 h; higher = more signal, called active from +8 up or from −8 down
[3] = viability profiling in MM1S myeloma cells – cell-based, resazurin fluorescence, basal, 24 h, PK04 Diversity Set, profiling panel (AID 1174); settings: higher = more signal, called active from +8 up or from −8 down;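 also: MM1S multiple myeloma cell line; test concentration not given here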
[4] = target: Dihydroorotate dehydrogenase (quinone), mitochondrial (Plasmodium falciparum (isolate 3D7)) (UniProt Q08210); assay: inhibition of P. falciparum DHODH – biochemical, C-terminal His tag, absorbance 600 nm, primary screen (AID 1175); settings: PfDHODH enzyme, DCIP absorbance 600 nm; higher = more signal, called active from +8 up or from −8 down;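 also: recombinant parasite enzyme with a five histidine tag at its C terminus; test concentration not given here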
[5] = inhibition of PAO1 biofilm formation – strain PAO1, LB-PBS medium, absorbance 600 nm, primary screen (AID 1176); also: test concentration not given here; settings: P. aeruginosa PAO1 growth/biofilm, A600, 12 h; higher = more signal
[6] = growth modulation of vineyard yeast isolate – strain RM11-1a, OD600, basal, 24 h, primary screen (AID 1177);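 also: cultures grown under basal conditions with no added stressor; test concentration not given here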; settings: S. cerevisiae RM11-1a growth, OD600, 24 h; higher = more signal, called active from +8 up or from −8 down
[7] = growth of efflux-deficient E. coli DRC39 – strain DRC39, OD650, 24 h, E. coli filamentation inducers, primary screen (AID 1178);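 also: growth measured as culture turbidity by optical density at 650 nm; test concentration not given here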; settings: E. coli DRC39 acrAB, higher = more signal, called active from +8 up or from −8 down
[8] = growth of efflux-deficient E. coli DRC39 – strain DRC39, OD650, 48 h, E. coli filamentation inducers, primary screen (AID 1179);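 also: screen aims at cell division blockers that make cells filament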; settings: E. coli DRC39 delta-acrAB growth, higher = more signal, called active from +8 up or from −8 down
[9] = viability profiling in RPMI8226 myeloma cells – cell-based, resazurin fluorescence, basal, 24 h, PK04 Diversity Set, profiling panel (AID 1180); settings: higher = more signal;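 also: RPMI8826 multiple myeloma cell line at 5000 cells per well; test concentration not given here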
[10] = target: E3 ubiquitin-protein ligase XIAP (Homo sapiens) (UniProt P98170); assay: small molecules binding XIAP protein – biophysical, small-molecule microarray, fluorescence 635 nm, primary screen (AID 1181); settings: higher = more signal;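 also: score merges 667 nm emission and signal to noise over triplicate slides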
E3 ubiquitin-protein ligase XIAP (Homo sapiens), sequence (P98170 whole entry, looked up): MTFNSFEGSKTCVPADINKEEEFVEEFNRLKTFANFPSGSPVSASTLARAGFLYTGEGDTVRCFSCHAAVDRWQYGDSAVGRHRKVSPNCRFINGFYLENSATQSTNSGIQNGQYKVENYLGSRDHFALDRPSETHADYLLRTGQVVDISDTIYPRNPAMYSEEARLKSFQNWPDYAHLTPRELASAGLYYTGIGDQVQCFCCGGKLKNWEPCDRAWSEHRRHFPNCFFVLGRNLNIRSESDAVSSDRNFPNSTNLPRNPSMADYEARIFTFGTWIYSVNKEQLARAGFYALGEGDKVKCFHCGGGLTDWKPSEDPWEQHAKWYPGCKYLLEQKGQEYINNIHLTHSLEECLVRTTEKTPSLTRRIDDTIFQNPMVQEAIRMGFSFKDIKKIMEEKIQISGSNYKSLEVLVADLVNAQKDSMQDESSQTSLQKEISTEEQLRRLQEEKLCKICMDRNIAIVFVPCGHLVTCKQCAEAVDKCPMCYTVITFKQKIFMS

Dihydroorotate dehydrogenase (quinone), mitochondrial (Plasmodium falciparum (isolate 3D7)), sequence (Q08210 whole entry, looked up): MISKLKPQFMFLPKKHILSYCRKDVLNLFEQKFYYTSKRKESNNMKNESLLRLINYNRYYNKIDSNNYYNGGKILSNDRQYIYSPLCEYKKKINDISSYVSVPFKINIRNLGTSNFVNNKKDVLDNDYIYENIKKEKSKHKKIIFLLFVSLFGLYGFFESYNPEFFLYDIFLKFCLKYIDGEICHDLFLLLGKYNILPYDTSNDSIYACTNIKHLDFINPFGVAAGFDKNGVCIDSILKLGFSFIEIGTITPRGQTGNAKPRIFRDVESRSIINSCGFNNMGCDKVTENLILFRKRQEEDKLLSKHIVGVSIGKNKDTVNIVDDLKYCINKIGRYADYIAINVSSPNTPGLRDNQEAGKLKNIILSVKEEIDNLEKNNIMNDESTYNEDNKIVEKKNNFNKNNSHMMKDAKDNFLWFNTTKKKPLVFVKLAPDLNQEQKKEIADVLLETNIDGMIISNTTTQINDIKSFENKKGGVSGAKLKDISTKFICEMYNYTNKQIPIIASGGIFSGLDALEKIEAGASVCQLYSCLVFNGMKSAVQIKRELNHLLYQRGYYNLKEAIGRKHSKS

Row | Structure (SMILES) | z-score [1] | z-score [2] | z-score [3] | composite z-score [4] | z-score [5] | z-score [6] | z-score [7] | z-score [8] | z-score [9] | composite z-score [10]
1 | O=C1[C@H]2[C@H]3[C@H](O)[C@H](O)CC(=NO[C@@H]4O[C@H](CO)[C@@H](O)[C@H](O)[C@H]4O)[C@H]3CC[C@H]2C(=O)N1c1cccc(Oc2ccccc2)c1 | 0.648 | 0.439 (inactive) | -0.0137 (inactive) | 0.0087 (inactive) | -0.708 (inactive) | -0.929 (inactive) | -0.0313 (inactive) | -0.49 (inactive) | 0.394 | -0.0773
2 | O=C(C=Cc1ccc2c(c1)OCO2)c1ccc(F)cc1 | -0.214 | -10.1 (active) | -0.194 (inactive) | 0.184 (inactive) | -0.245 (inactive) | -0.31 (inactive) | 0.264 (inactive) | -0.423 (inactive) | -0.538 | -0.176
3 | CCOC(=O)NN=C1C[C@@H](O)[C@@H](O)[C@@H]2[C@@H]3C(=O)N(C(C)(C)C)C(=O)[C@@H]3CC[C@H]12 | -1.46 | -0.962 (inactive) | -0.4 (inactive) | -0.397 (inactive) | 0.434 (inactive) | 0.179 (inactive) | 0.408 (inactive) | 0.72 (inactive) | -0.226 | -0.246
4 | CO[C@H]1COC(=O)[C@@H](C)COC(=O)[C@@H](OCc2ccccc2)C=C[C@@H]1C | 0.409 | -0.471 (inactive) | 0.687 (inactive) | 0.976 (inactive) | -0.601 (inactive) | 1.14 (inactive) | 0.334 (inactive) | -0.183 (inactive) | 0.681 | 0.131
5 | COC(=O)CC=C[C@@H](C)[C@@H](C=NOC[C@@H](O)[C@H]1O[C@@H]2OC(C)(C)O[C@@H]2[C@H]1O)NS(=O)(=O)c1ccc(C)cc1 | -0.687 | 0.185 (inactive) | -0.502 (inactive) | -0.241 (inactive) | 0.453 (inactive) | 0.0095 (inactive) | -0.336 (inactive) | 0.447 (inactive) | -0.609 | -0.0445
6 | COc1ccc(O[C@H]2C=C[C@@H](c3ccccc3)O[C@@H]2COC(=O)CCC(C)=NO[C@@H]2O[C@H](COC(C)=O)[C@@H](OC(C)=O)[C@H](OC(C)=O)[C@H]2OC(C)=O)cc1 | 0.0729 | 1.64 (inactive) | -0.169 (inactive) | 0.671 (inactive) | -0.585 (inactive) | 1.37 (inactive) | 0.486 (inactive) | 0.167 (inactive) | 0.111 | 0.461
7 | CC(C)CON=C1C[C@@H](O)[C@@H](O)[C@@H]2[C@@H]3C(=O)N(c4cccc(Oc5ccccc5)c4)C(=O)[C@@H]3CC[C@@H]12 | -0.271 | -1.81 (inactive) | -1.5 (inactive) | -1.71 (inactive) | 0.659 (inactive) | -1.86 (inactive) | -0.321 (inactive) | -0.791 (inactive) | -0.0778 | 0.125
8 | CC(C)CON=C1C[C@@H](O)[C@@H](O)[C@@H]2[C@@H]3C(=O)N(C(C)(C)C)C(=O)[C@@H]3CC[C@H]12 | -0.184 | 0.528 (inactive) | -0.426 (inactive) | 0.15 (inactive) | -0.613 (inactive) | -0.131 (inactive) | 0.366 (inactive) | 0.476 (inactive) | -0.246 | -0.102
9 | CCOC(=O)NN=C1C[C@@H](O)[C@@H](O)[C@@H]2[C@@H]3C(=O)N(c4cccc(Oc5ccccc5)c4)C(=O)[C@@H]3CC[C@@H]12 | 0.358 | -0.22 (inactive) | -0.285 (inactive) | -0.108 (inactive) | 0.225 (inactive) | -0.114 (inactive) | -0.347 (inactive) | -1.28 (inactive) | 0.0541 | -0.122
10 | O=C(NN=C1C[C@@H](O)[C@@H](O)[C@@H]2[C@@H]3C(=O)N(C4CCCCC4)C(=O)[C@@H]3CC[C@@H]12)OCc1ccccc1 | -0.141 | -0.922 (inactive) | -0.0864 (inactive) | -0.223 (inactive) | -0.814 (inactive) | 0.0487 (inactive) | 0.193 (inactive) | 0.332 (inactive) | -0.678 | -0.505
11 | CC(C)=CCCC(C)=CCON=C1C[C@@H](O)[C@@H](O)[C@@H]2[C@@H]3C(=O)N(C(C)(C)C)C(=O)[C@@H]3CC[C@H]12 | -0.369 | -0.352 (inactive) | -0.274 (inactive) | -0.108 (inactive) | 0.152 (inactive) | -0.264 (inactive) | 0.27 (inactive) | 0.612 (inactive) | -0.245 | -0.172
12 | CO[C@H]1COC(=O)[C@H](C)NC(=O)CC=C[C@@H](C)[C@H](OC)COC(=O)[C@@H](OCc2ccccc2)C=C[C@@H]1C | 1.15 | -0.479 (inactive) | 0.346 (inactive) | 0.234 (inactive) | -0.838 (inactive) | -0.462 (inactive) | 0.575 (inactive) | 0.2 (inactive) | 0.323 | -0.142
13 | COc1ccc(O[C@H]2C=C[C@@H](c3ccccc3)O[C@@H]2COC(=O)CCC(C)=NOC(C)CN2CCCc3nc(C)c(C)cc32)cc1 (stereo not given in full) | 1.21 | -0.729 (inactive) | -0.317 (inactive) | -0.154 (inactive) | -0.336 (inactive) | 1.37 (inactive) | 1.09 (inactive) | 0.129 (inactive) | 0.757 | -0.127
